Measurements reported in ChEMBL document CHEMBL1157539, “Thousands of chemical starting points for antimalarial lead identification” (Nature, 2010).

Tests used:
Assay type in all cases: functional
Plasmodium falciparum [1] = test: GSK_TCMDC: Inhibition of Plasmodium falciparum 3D7 in whole red blood cells, using parasite LDH activity as an index of growth. Test compounds present at 2uM
Plasmodium falciparum [2] = test: GSK_TCMDC: Inhibition of Plasmodium falciparum Dd2 in whole red blood cells, using parasite LDH activity as an index of growth. Test compounds present at 2uM
HepG2 = test: GSK_TCMDC: Percent inhibition of human HepG2 cell line. Test compounds present at 10uM.

Row | Structure (SMILES) | Inhibition (Plasmodium falciparum [1]) [%] | Inhibition (Plasmodium falciparum [2]) [%] | Inhibition (HepG2) [%]
1 | O=C(/C=C/c1ccc(Cl)c(Cl)c1)NCCCCCN1CCCN(C(=O)Nc2ccc(Cl)cc2)CC1 | 100 | 0 | 21
2 | COc1ccc(NC(=O)NC2CCN(c3ccnc4cc(Cl)ccc34)CC2)cc1.O=C(O)C(F)(F)F | 83 | 64 | 5
3 | Br.N=C1c2ccccc2CN1CC(=O)c1ccc(Cl)c(Cl)c1 | 98 | 16 | 1
4 | COC(=O)c1cccc(CNCc2ccc(-c3ccc(-c4nc5cccc(C)c5[nH]4)cc3)cc2)c1.O=C(O)C(F)(F)F | 100 | 86 | 17
5 | Cc1ccc(NC(=O)N2CCCN(CCCCCNC(=O)/C=C/c3ccc(Cl)c(Cl)c3)CC2)cc1 | 99 | 2 | 12
6 | CCOc1ccc2[nH]c(C)cc(=NN=Cc3ccccc3F)c2c1 | 100 | 99 | 0
7 | Cn1c(Cc2ccccc2)nnc1Sc1ccc(C#N)c([N+](=O)[O-])c1 | 93 | 29 | 0
8 | CS(=O)(=O)CCNCc1ccc(-c2cc3c(Nc4ccc(OCc5cccc(F)c5)c(Cl)c4)ncnc3s2)[nH]1 | 99 | 95 | 5
9 | O=C(Nc1cccc(C(F)(F)F)c1)N1CCOC(CCN2CCC3(CCc4ccccc43)CC2)(c2ccc(Cl)c(Cl)c2)C1 (stereo not given) | 99 | 70 | 31
10 | N#Cc1ccc(C(=O)Nc2ccc(-c3cccc(CN4CCCC4)c3)cc2)cc1.O=C(O)C(F)(F)F | 89 | 1 | 17
11 | O=C(/C=C/c1ccc(Cl)cc1)NCCCCCN1CCC(C(=O)Nc2cccc(Cl)c2)CC1 | 97 | 0 | 22
12 | COc1cc2nc(NCCc3cccc(Cl)c3)nc(NCc3ccccc3)c2cc1OC | 100 | 100 | 97
13 | Fc1ccc2[nH]c(-c3ccc(-c4cccc(CN5CCN(CCN6CCOCC6)CC5)c4)cc3)nc2c1.O=C(O)C(F)(F)F | 100 | 100 | 35
14 | O=C(NC1CCCCN(Cc2ccccc2O)C1)c1cccc(Cl)c1.O=C(O)C(F)(F)F (stereo not given) | 86 | 30 | 15
15 | CN(C)c1cccc2c1nc(-c1ccc3c(c1)CCO3)n2CCNCc1ccccc1.O=C(O)C(F)(F)F | 99 | 85 | 6
16 | CCCCCCCC1CCN(C[C@H](O)c2ccnc3ccc(OC)cc23)CC1.O=C(O)C(=O)O | 94 | 81 | 23
17 | O=S(=O)(Nc1cccc(CCN2CCC(N3CCCCC3)CC2)c1)c1ccc(Cl)cc1 | 94 | 23 | 18
18 | O=C(O)C(F)(F)F.c1cncc(CCNCc2ccc(-c3ccc(CNC4Cc5ccccc5C4)cc3)cc2)c1 | 92 | 29 | 32
19 | NC1CCN(CCNCc2cccc(-c3ccc(-c4nc5cc(F)ccc5[nH]4)cc3)c2)C1.O=C(O)C(F)(F)F (stereo not given) | 99 | 4 | 8
20 | COc1ccc(Nc2nc(C)cc(NC3CCCC3)n2)cc1 | 98 | 59 | 34
21 | Cl.NC1CCN(CCc2ccc(NS(=O)(=O)c3cccc4ccccc34)cc2)CC1 | 94 | 4 | 21
22 | CC(C)C[C@@H](/C=N/N1CCNC1=O)NC(=O)[C@H](CC(C)C)NC(=O)c1ccc(OCCN2CCOCC2)cc1 | 97 | 89 | 21
23 | COc1ccc(CNCCc2cccs2)cc1-c1ccc(S(=O)(=O)NCCN2CCCC2)s1.O=C(O)C(F)(F)F | 99 | 21 | 41
24 | CCN(CC)/C(=N\CCCCCC/N=C(\NC(=N)c1ccc(Cl)cc1)N(CC)CC)NC(=N)c1ccc(Cl)cc1 | 97 | 99 | 1
25 | CCN(CC)CC#Cc1ccc2[nH]c(C)c(Cl)c(=O)c2c1 | 96 | 95 | 11
26 | CCOC(=O)c1ccc(NCc2ccccn2)cc1 | 99 | 0 | 0
27 | O=C(/C=C/c1ccc(Cl)c(Cl)c1)NC1CCC(CN2CCC(c3nc4ccccc4s3)CC2)CC1 (stereo not given) | 87 | 32 | 50
28 | O=C(Nc1ccc(Oc2ccccc2)cc1)N[C@@H](Cc1ccc(O)cc1)C(=O)NC1CCN(Cc2ccc(O)c([N+](=O)[O-])c2)C1 (stereo not given in full) | 100 | 0 | 0
29 | COc1ccc(CN(C)CC(O)COc2ccc(NC(=O)c3cccc4c(=O)c5cccc(OC)c5[nH]c34)cc2)cc1OC (stereo not given) | 93 | 65 | 72
30 | CN(C)c1ccc(-c2ccc(C(=O)NC3CCN(Cc4ccc(F)cc4)CC3)s2)cc1.O=C(O)C(F)(F)F | 87 | 19 | 34
